Results published in PubChem BioAssay AID720597 (Broad Institute, 2013).
Results with a measured potency or affinity are listed apart. The source made the active and inactive calls.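 The calls were made as follows: active = fitted half-maximal dose no more than twice the top valid tested dose, for compounds that lower signal; inconclusive = fit invalid, or curve flat with activity between -70 and -30; inactive = potency past limit, curve flat within ±30, or signal increasing.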

Molecular target: NAD-dependent protein deacylase sirtuin-5, mitochondrial (Homo sapiens) (UniProt Q9NXA8)
Assay: blockers of sirtuin-5 peptide desuccinylation – biochemical, fluorescence imaging, cherry-pick, set 6, dose response (AID 720597);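 also: lower AMC signal can also come from blocking the trypsin step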
Settings: Purified SirT5, succinyl-peptide-AMC/trypsin fluorescence; series mostly up to 15 µM

Chain of NAD-dependent protein deacylase sirtuin-5, mitochondrial (Homo sapiens) (Q9NXA8 whole entry, looked up): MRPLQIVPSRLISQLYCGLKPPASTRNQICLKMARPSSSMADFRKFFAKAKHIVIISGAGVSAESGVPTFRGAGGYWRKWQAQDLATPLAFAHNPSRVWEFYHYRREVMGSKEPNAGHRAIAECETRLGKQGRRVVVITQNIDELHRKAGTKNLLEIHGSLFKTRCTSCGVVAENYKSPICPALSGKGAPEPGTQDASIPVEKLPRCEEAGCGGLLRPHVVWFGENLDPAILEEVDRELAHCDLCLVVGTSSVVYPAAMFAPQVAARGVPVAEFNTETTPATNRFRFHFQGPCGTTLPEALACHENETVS

outcome, inactive:
O=C(CN1CCOCC1)N1CCCCN2[C@H](C1)[C@H](c1ccc(-c3ccccc3)cc1)[C@@H]2CO
C[C@@H]1CN([C@@H](C)CO)C(=O)c2cc(-c3cccc(F)c3)cnc2O[C@H]1CN(C)C
O=C(NCC[C@H]1CC[C@@H](NS(=O)(=O)c2cccc(F)c2)[C@@H](CO)O1)C1CCOCC1
COc1ccc(S(=O)(=O)N(C)C[C@H]2Oc3ccc(NC(=O)NC4CCCCC4)cc3C(=O)N([C@H](C)CO)C[C@@H]2C)cc1
COc1cccc(S(=O)(=O)N(C)C[C@@H]2Oc3cc(C4=CCCC4)ccc3S(=O)(=O)N([C@H](C)CO)C[C@H]2C)c1
C[C@H]1CN([C@@H](C)CO)C(=O)c2cccc(NC(=O)CCCCCC(=O)Nc3ccccc3N)c2O[C@@H]1CN(C)Cc1ccc(-c2ccccc2)cc1
C[C@@H]1CCCCO[C@H](CN(C)C(=O)Nc2ccc(C(F)(F)F)cc2)[C@H](C)CN([C@H](C)CO)C(=O)c2cc(NS(=O)(=O)c3ccc(Cl)cc3)ccc2O1
COc1ccc(S(=O)(=O)Nc2ccc3c(c2)C(=O)N([C@H](C)CO)C[C@@H](C)[C@H](CN(C)Cc2ccc(Oc4ccccc4)cc2)O3)cc1
COc1ccc(S(=O)(=O)Nc2ccc3c(c2)CC(=O)N([C@@H](C)CO)C[C@@H](C)[C@H](CN(C)Cc2ccc(C(F)(F)F)cc2)O3)cc1
C[C@H](CO)N1C[C@H](C)[C@H](CN(C)S(=O)(=O)c2cccc(F)c2)Oc2ncc(C#CC3CCCCC3)cc2C1=O
C[C@H](CO)N1C[C@H](C)[C@H](CN(C)S(=O)(=O)c2cccs2)Oc2c(NC(=O)C3CCCCC3)cccc2C1=O
COc1ccc(S(=O)(=O)Nc2ccc3c(c2)C(=O)N([C@H](C)CO)C[C@@H](C)[C@H](CN(C)Cc2ccc(C(F)(F)F)cc2)OCCCC[C@@H](C)O3)cc1
C[C@H]1CN([C@@H](C)CO)C(=O)c2cc(C#CCC3CCCC3)cnc2O[C@H]1CN(C)C(=O)c1cnccn1
C[C@@H]1CN([C@H](C)CO)C(=O)c2cccc(NC(=O)NC3CCCCC3)c2O[C@@H]1CN(C)Cc1ccc(Oc2ccccc2)cc1
C[C@@H]1CN([C@@H](C)CO)C(=O)Cc2cc(NC(=O)Nc3ccccc3)ccc2O[C@H]1CN(C)S(=O)(=O)c1ccc(F)cc1
C[C@H]1CN([C@@H](C)CO)C(=O)c2cc(C#CCN(C)C)cnc2O[C@H]1CN(C)Cc1ccncc1
C[C@@H]1CCCCO[C@@H](CN(C)Cc2ccc(Cl)c(Cl)c2)[C@@H](C)CN([C@H](C)CO)C(=O)c2cc(NC(=O)CCCCCC(=O)Nc3ccccc3N)ccc2O1
C[C@@H]1CN([C@@H](C)CO)C(=O)c2cccc(NC(=O)c3ccncc3)c2O[C@H]1CN(C)S(C)(=O)=O
C[C@H](CO)N1C[C@H](C)[C@H](CN(C)C(=O)c2ccccc2F)Oc2ncc(Br)cc2C1=O
CNC[C@H]1Oc2ccc(NC(=O)Nc3ccc(F)cc3)cc2CC(=O)N([C@@H](C)CO)C[C@H]1C
O=C(NCC[C@H]1CC[C@@H](NC(=O)C2CC2)[C@H](CO)O1)c1cc(Cl)cc(Cl)c1
C[C@H]1CN([C@@H](C)CO)C(=O)c2cc(NC(=O)Cc3ccccc3)ccc2O[C@H]1CN(C)Cc1ccc(Oc2ccccc2)cc1
COc1ccccc1C#Cc1ccc([C@H]2[C@@H](CO)N3CCCCN(C(=O)C4CCCC4)C[C@@H]23)cc1
CN(C)C(=O)[C@@H]1[C@@H](CO)[C@@H]2Cn3c(ccc(-c4ccccc4)c3=O)[C@@H]2N1Cc1ccccc1
C[C@H](CO)N1C[C@H](C)[C@H](CN(C)S(=O)(=O)c2ccc(Cl)cc2)OCc2ccccc2-c2c(n(C)c3ccccc23)C1=O
Cc1ccc(S(=O)(=O)Nc2ccc3c(c2)C(=O)N([C@H](C)CO)C[C@H](C)[C@H](CN(C)Cc2ccc(C(F)(F)F)cc2)OCCCC[C@H](C)O3)cc1
COc1cccc(-c2ccc3c(c2)[C@H]2[C@H](CCN2C(=O)c2ccccc2F)[C@H](CO)N3C)c1
C[C@H](CO)N1C[C@H](C)[C@H](CN(C)Cc2cccc(C(F)(F)F)c2)Oc2ncc(C#Cc3ccccc3)cc2C1=O
COc1ccc(S(=O)(=O)N(C)C[C@H]2OCCCC[C@@H](C)Oc3ccc(NS(=O)(=O)c4ccc(C)cc4)cc3C(=O)N([C@@H](C)CO)C[C@H]2C)cc1
O=C(CN1CCOCC1)N1CC[C@H]2[C@H](CO)Nc3ccc(-c4ccc(F)cc4)cc3[C@H]21
C[C@H](CO)N1C[C@H](C)[C@@H](CN(C)Cc2ccc(Cl)c(Cl)c2)Oc2ccc(NC(=O)CCCCCC(=O)Nc3ccccc3N)cc2CC1=O
C[C@@H]1CN([C@@H](C)CO)S(=O)(=O)c2ccc(/C=C/c3ccccc3)cc2O[C@@H]1CN(C)C(=O)NC1CCCC1
O=C(c1cnccn1)N1CC(=O)N2[C@H](CO)[C@@H](c3ccc(C4=CCCCC4)cc3)[C@@H]2C1
COc1ccc(S(=O)(=O)Nc2ccc3c(c2)C(=O)N([C@H](C)CO)C[C@@H](C)[C@H](CN(C)S(=O)(=O)c2ccc(Cl)cc2)OCCCC[C@H](C)O3)cc1
C[C@H]1CN([C@@H](C)CO)C(=O)c2cc(C#CC3CCCCC3)cnc2O[C@@H]1CN(C)S(=O)(=O)c1cccc(F)c1
COc1ccc(S(=O)(=O)N(C)C[C@@H]2Oc3ccc(NC(=O)CCC(F)(F)F)cc3C(=O)N([C@H](C)CO)C[C@H]2C)cc1
C[C@@H]1CN([C@@H](C)CO)S(=O)(=O)c2ccc(C#CC3CC3)cc2O[C@@H]1CN(C)C(=O)c1cccc(F)c1
C[C@@H]1CN([C@H](C)CO)C(=O)c2c(c3ccccc3n2C)-c2ccccc2CO[C@H]1CN(C)Cc1cccc2c1OCCCO2
CN(C)Cc1cn(CC[C@@H]2CC[C@H](N)[C@H](CO)O2)nn1
COc1ccccc1-c1ccc2c(c1)O[C@@H](CN(C)S(=O)(=O)c1ccc(F)cc1)[C@@H](C)CN([C@@H](C)CO)S2(=O)=O
